Source: PubChem (National Center for Advancing Translational Sciences (NCATS))
Hits are enriched below; roughly 1.4% of the tested compounds scored in any of these assays.
GRP78 ERSR act: qHTS for Inducers of the Endoplasmic Reticulum Stress Response (ERSR) in Human Glioma: qHTS. actives 0.02% (n = 420,000). U87-MG GRP78 promoter luciferase reporter, 16 h. AID 602332, 2012. Potency, µM, without a hit: at the highest dose activation, actives largely listed as activators; also: potency is read from the fitted curve at half-maximal effect; series mostly up to about 76 µM; % of control where 0% means no effect; nearly all actives have a fitted effect of over 35% in size
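Stably transfected U87-MG glioma cells carrying a GRP78-based luciferase sensor; 16 h compound incubation. Luminescence end-point read 10 min after Bright-Glo addition at room temperature.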
PTHR1 ag: qHTS for PTHR1 Agonists: Primary Screen; Parathyroid hormone/parathyroid hormone-related peptide receptor (Homo sapiens), Q03431; HEK293 GP2 PTHR1 cells, GloSensor cAMP luminescence, 1 h; Potency, µM (titrated, usually from 115 µM), for the others: at the top dose activation, actives largely listed as activators; actives 0.075% (n = 410,000); AID 743266, 2014; also: potency is read from the fitted curve at half-maximal effect; nearly all actives have a fitted effect of over 55% in size
Target sequence (Q03431 whole entry, looked up): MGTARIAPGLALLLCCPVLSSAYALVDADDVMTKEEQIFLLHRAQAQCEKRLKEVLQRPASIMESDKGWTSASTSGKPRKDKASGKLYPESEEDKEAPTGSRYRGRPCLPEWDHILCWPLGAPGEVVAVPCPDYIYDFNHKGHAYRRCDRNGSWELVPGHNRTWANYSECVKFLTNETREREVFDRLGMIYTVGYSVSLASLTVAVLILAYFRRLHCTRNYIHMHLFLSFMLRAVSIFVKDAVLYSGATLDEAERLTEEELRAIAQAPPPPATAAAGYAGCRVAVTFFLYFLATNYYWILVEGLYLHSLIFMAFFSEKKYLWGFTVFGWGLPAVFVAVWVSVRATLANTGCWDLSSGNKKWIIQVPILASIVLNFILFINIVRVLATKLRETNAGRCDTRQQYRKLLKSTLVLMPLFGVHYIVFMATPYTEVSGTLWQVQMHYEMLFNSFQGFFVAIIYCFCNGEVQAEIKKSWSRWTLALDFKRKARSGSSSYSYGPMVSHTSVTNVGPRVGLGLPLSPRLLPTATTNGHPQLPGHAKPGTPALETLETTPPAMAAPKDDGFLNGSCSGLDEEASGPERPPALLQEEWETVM
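HEK-293-derived GP2 cells expressing PTHR1 and a GloSensor cAMP reporter, 3,000/well, plated overnight, given luciferin plus IBMX (each 0.5 mM as added) for 1 h at 37 °C, then compound for 1 h at 37 °C. Luminescence was read after 15 min at room temperature.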
KCNH2 WT inh: qHTS for Inhibitors of KCHN2 3.1: Wildtype qHTS; U2OS, BacMam KCNH2, thallium flux FluxOr; stronger effect = lower value; activity change, % at 1.84 µM; actives 0.37% (n = 340,000);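 active = maximum activity change below -70%; inconclusive = maximum activity change between -70% and -50%; inactive = maximum activity change above -50%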; also: % is scaled to controls: 0 for no effect and ±100 for the full control effect
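U2OS cells transduced with wild-type KCNH2 virus are loaded with FluxOr dye for 45 min, and thallium flux is measured in kinetic reads before and after stimulation buffer. Rate constants are normalized to DMSO controls.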
RXFP1 antag: qHTS Assay for Antagonists of the Relaxin Receptor RXFP1. HEK293-RXFP1, relaxin-stimulated cAMP HTRF, 30 min; stronger effect = lower value. AID 1259400, 2018. activity change, negative = inhibition, % at 57.5 µM. Relaxin receptor 1 (Homo sapiens), Q9HBX9. actives 0.59% (n = 350,000);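 active = activity change of -60% or lower, but not beyond a set lower limit; inconclusive = change between -60% and -40%, or beyond the set limit; inactive = change above -40%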; also: % is scaled to controls: 0 for no effect and ±100 for the full control effect
RXFP1 ag: qHTS Assay for Agonists of the Relaxin Receptor RXFP1. Relaxin receptor 1 (Homo sapiens), Q9HBX9. HEK293T-RXFP1 cAMP TR-FRET, 30 min; response scale: percent of porcine relaxin response, buffer zero. Potency, µM (titrated, usually from 57.5 µM), for inactives: at the top dose activation, usual class: activators. actives 0.3% (n = 370,000); also: potency is read from the fitted curve at half-maximal effect; % is scaled to controls: 0 for no effect and ±100 for the full control effect; nearly all actives have a fitted effect of over 60% in size
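Agonist response is measured as cAMP accumulation in an RXFP1-transfected HEK293T line under PDE4 inhibition. Values are scaled between buffer-only and 29 nM porcine relaxin, and EC50s come from standard Hill equation fits.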
KCNH2 3.1 block: qHTS for Inhibitors of KCHN2 3.1: Mutant qHTS; actives 0.95% (n = 340,000); U2OS KCNH2 3.1, thallium flux FluxOr; stronger effect = lower value; Potassium voltage-gated channel subfamily H member 2, brain isoform KCNH2 3.1 (human); AID 720553, 2013; activity change, % (tested at about 1.8 µM);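 active = maximum activity change below -70%; inconclusive = maximum activity change from -70% to -50%; inactive = maximum activity change above -50%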;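 also: thallium influx rate constant from kinetic fluorescence after stimulation buffer; % is scaled to controls: 0 for no effect and ±100 for the full control effect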
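Virally transduced U2OS (3.1 isoform, 4 h infection in dark at RT) → overnight 37 C → FluxOr + Red40 in HBSS/HEPES, 45 min → stimulation buffer, 2 min kinetic read → rate constant vs DMSO controls.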
* hit, by the source's call; i = inactive; ? = inconclusive; . = no result given; [ ] = another dose, or the depositor's remark. Unless noted, calls follow the shape of the dose curve; as a rule, active = well fitted curve in the direction sought with a large enough effect; inconclusive = small, poorly fitted or top-dose-only effect, or another doubt; inactive = no such curve, though single readings can be large; an effect the other way counts as inactive or inconclusive.

SMILES	GRP78 ERSR act	PTHR1 ag	KCNH2 WT inh	RXFP1 antag	RXFP1 ag	KCNH2 3.1 block
O=C(NCc1ccccc1)c1nc(S(=O)(=O)Cc2ccc(F)cc2)ncc1Cl	-11%	-42%	.	-116*	0%	.
Cc1ccc(NC(=O)C2COc3ccccc3O2)cc1 (stereo unspecified)	0%	-20%	-26	13	1%	-17
O=C(Nc1cccnc1)c1ccc(COc2cc(Cl)ccc2Cl)o1	-5%	-27%[57.5 µM]	-104*	-12	6%	42
NC(=O)C1CCN(c2csc3ccc(F)cc3c2=O)CC1	-1%	i	.	-9	0%	.
N=C1/C(=C\c2ccc(OC(=O)c3ccc(F)cc3)cc2)C(=O)N=C2SC(N3CCCC3)=NN12	-3%	0%	7	-10	1%	-10
COC(C(=O)NNS(=O)(=O)c1ccccc1[N+](=O)[O-])c1ccccc1 (stereo unspecified)	13%	i	-96*	-2	-3%	12
Cc1cc(F)c(F)c(C(=O)N2CCC(C)CC2)c1Cl	1%	i	1	-3	-1%	-135*
O=C1NC(=Nc2ccccc2)S/C1=C\C=C\c1ccco1	3%	-34%	19	-102*	1%	0
COC(C(=O)NNS(=O)(=O)c1ccc([N+](=O)[O-])cc1)c1ccccc1 (stereo unspecified)	-2%	i	1	-3	1%	-4
Cc1nn(CC(=O)N2CCOCC2)c(=O)c2c1sc1ccccc12	-3%	i	-3	-4	6%	-8
CC(C(=O)Nc1ccc([N+](=O)[O-])cc1)N1CCN(C/C=C/c2ccccc2)CC1 (stereo unspecified)	-3%	-30%	-194*	-15	0%	16
Cc1ccc(NC(=O)C(C)N=C2NS(=O)(=O)c3ccccc32)cc1 (stereo unspecified)	-4%	-22%	42	0	0%	20
CCCCn1nnnc1SCC(=O)N(CC)CC	-6%	-3%[57.5 µM]	-9	9	-1%	5
Cc1ccc(OCC(=O)N2N=C(c3ccc(Cl)cc3)CC2c2ccco2)c([N+](=O)[O-])n1 (stereo unspecified)	1%	i	-72*	-21	0%	-91*
Nc1nc(CSC(=S)N2CCOCC2)nc(Nc2ccc(F)cc2)n1	0%	-20%	-2	.	0%	-115*
c1ccc(CCCNc2ncccn2)cc1	1%	-3%[57.5 µM]	-10	-11	-1%	-97*
CCNC(=O)COC(=O)/C=C/c1cccc(F)c1	1%	i	-12	1	1%	-1
COc1ccc(NC(=S)N(CCCN2CCOCC2)C(C)c2cc3cccc(OC)c3o2)cc1 (stereo unspecified)	-2%	i	13	-13	-1%	3
O=C(Cn1c(NCCCO)nc2ccccc21)c1ccc([N+](=O)[O-])cc1	2%	-3%	-14	1	1%	-73*
COc1ccc(-c2noc(-c3ccc(N4CCN(c5ccccc5OC)CC4)c([N+](=O)[O-])c3)n2)cc1	0%	i	.	.	-2%	.
CCOc1ccc(CCNC(=O)CSc2n[nH]c(-c3ccccc3)n2)cc1OCC	-1%	-7%	.	-8	4%	.
CC(C)OC(=O)c1cc(C(=O)OC(C)C)cc([N+](=O)[O-])c1	-1%	.	.	-71*	.	.
CCCCCCOc1ccc(C(=O)n2cnc(N)n2)cc1	-3%	i	-3	-12	2%	0
COc1ccccc1C(=O)NCCC(=O)Nc1ncccc1C	-4%	i	1	-5	2%	2
CC(C)[C@H](NC(=O)[C@@H]1Cc2ccccc2CN1)C(=O)Nc1ccc2c(c1)OCCO2	-2%	-7%	9	-3	2%	4
SMILES	GRP78 ERSR act	PTHR1 ag	KCNH2 WT inh	RXFP1 antag	RXFP1 ag	KCNH2 3.1 block
CN(C)c1ncc(CN2CCC(CO)(CCCc3ccccc3)CC2)s1	-5%	i	20	-6	5%	-7
Cc1ccccc1OCCCCn1c(CCNC(=O)C(C)(C)C)nc2ccccc21	-1%	-26%	.	-63*	-1%	.
CCOC(=O)C=Nc1c(N)n(C)c(=O)n(C)c1=O	-5%	i	-5	.	3%	-92*
Cc1ccc(S(=O)(=O)N2CCN(C(=O)CCCOc3cccc(C)c3)CC2)cc1	-1%	-27%	-5	3	1%	-4
O=c1cc(N2CCCCC2)c(-c2ccccc2)nn1Cc1ccc(F)cc1	-1%	i	-7	6	1%	-11
CCn1c(COc2ccccc2)nnc1SCC(=O)NC1CCCCC1	-3%	i	-176*	1	-2%	-5
COC(=O)C(NC(=O)c1ccc(F)cc1)(Nc1ncc(S(=O)(=O)c2ccc([N+](=O)[O-])cc2)s1)C(F)(F)F (stereo unspecified)	-8%	-18%	-75*	-13	-4%	-80*
CCCCn1nc(CC(=O)NCCN(CC)CC)c2ccccc2c1=O	-2%	-14%	-1	3	1%	3
Cc1ccccc1CS(=O)(=O)c1ncc(Cl)c(C(=O)Nc2ccc(F)cc2)n1	-15%	i	-35	-104*	0%	9
Cc1ncc(CN2CCCC(C(=O)Nc3ccc(-c4cccc(F)c4)cc3)C2)n1C (stereo unspecified)	-4%	-3%	-17	-17	-3%	-84*
CCN(CC)CCCN(C(=O)c1ccc(Br)cc1)c1nc(-c2ccc(OC)cc2)cs1	-6%	i	-135*	-16	0%	-109*
O=C(NC1(C(F)(F)F)NC(=O)N(Cc2cccnc2)C1=O)c1ccncc1 (stereo unspecified)	-5%	-30%[57.5 µM]	-1	-10	0%	-11
O=C(CSc1ncccc1C(=O)O)NC1CCCCCCC1	-4%	i	-3	7	-2%	-79*
COc1cc(NC(=O)c2ccc3c(SCC(=O)O)c4c(nc3c2)CCCC4)cc(OC)c1OC	-4%	i	.	2	12%	-77*
C=CCn1c(=O)/c(=C/c2ccc(Cl)cc2)s/c1=C(\C#N)c1nnc2n1CCCCC2	-4%	-31%	0	?	.	-87*
COc1cccc(/C=N/Nc2nccnc2Cl)c1O	-14%	-17%	-2	-70*	0%	1
O=C(N/N=C/c1cc(Br)ccc1O)C(=O)Nc1ccccc1OC(F)(F)C(F)F	-5%	-16%[57.5 µM]	-263*	-28	4%	8
Cn1c(COc2ccccc2)nnc1SCC(=O)c1cccc([N+](=O)[O-])c1	-6%	i	-6	8	3%	-92*
